# Reference: paper PMC7862700, “An all-to-all approach to the identification of sequence-specific readers for epigenetic DNA modifications on cytosine”
# Legend:
# Test in all cases: DAPPL (digital affinity profiling via proximity ligation, sequencing); 10 mM Tris-HCl pH 7.5, 50 mM NaCl, 1 mM DTT, 4% glycerol, room temperature, 30 min; GST-TFs on glutathione beads, 16-mer random dsDNA library, 0.1% formaldehyde crosslink after washing; high values mean tight binding
# FLI1 = target: T1, FLI1 (Homo sapiens, UniProt Q01543 1-452); conditions: protein: recombinant; tags: N-terminal GST; dsDNA, one strand shown
# T1 sequence: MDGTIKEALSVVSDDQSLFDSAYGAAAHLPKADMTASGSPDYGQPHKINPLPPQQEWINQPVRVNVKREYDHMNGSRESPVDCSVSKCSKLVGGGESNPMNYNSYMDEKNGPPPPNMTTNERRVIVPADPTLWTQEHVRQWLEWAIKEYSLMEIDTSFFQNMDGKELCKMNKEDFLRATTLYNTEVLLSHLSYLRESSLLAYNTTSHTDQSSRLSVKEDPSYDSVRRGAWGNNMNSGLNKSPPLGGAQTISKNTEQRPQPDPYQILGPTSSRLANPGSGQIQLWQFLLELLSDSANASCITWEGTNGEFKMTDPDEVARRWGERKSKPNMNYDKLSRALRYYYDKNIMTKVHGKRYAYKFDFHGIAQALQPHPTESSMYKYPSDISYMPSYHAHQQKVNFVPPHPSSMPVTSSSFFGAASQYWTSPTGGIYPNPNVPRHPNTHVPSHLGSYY
# Procedure, shortened: (§1)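 Pools were built from human transcription factors expressed in yeast as GST fusions, captured on glutathione beads and DNA-barcoded, along with a tag-only sample. Incubation with 200 nmole of a 16-mer random double-stranded DNA library lasted 30 min at room temperature in Tris/NaCl/DTT/glycerol buffer, and was followed by washing, 0.1% formaldehyde crosslinking, proximity ligation, PCR amplification and Illumina NextSeq500 sequencing. Binding signal is the quotient of each hexamer's read frequency for a factor and its frequency for the tag-only sample.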
# ELK1 = target: T2, ELK1 (Homo sapiens, UniProt P19419 1-428); conditions: protein: recombinant; tags: N-terminal GST; dsDNA, one strand shown
# T2 sequence: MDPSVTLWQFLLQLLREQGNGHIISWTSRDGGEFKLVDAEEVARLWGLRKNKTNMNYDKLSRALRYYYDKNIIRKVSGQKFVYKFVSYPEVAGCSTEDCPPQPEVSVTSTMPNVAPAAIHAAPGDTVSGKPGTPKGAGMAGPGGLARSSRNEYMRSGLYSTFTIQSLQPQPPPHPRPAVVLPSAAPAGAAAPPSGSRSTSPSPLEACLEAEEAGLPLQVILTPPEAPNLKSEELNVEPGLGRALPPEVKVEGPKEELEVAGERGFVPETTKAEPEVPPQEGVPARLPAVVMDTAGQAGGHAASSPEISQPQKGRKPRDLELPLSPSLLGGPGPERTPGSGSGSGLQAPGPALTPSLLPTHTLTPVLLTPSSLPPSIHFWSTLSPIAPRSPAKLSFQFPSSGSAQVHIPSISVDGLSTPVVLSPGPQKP
# Procedure, shortened: as §1
# GABPA = target: T3, GABPA (Homo sapiens, UniProt Q06546 1-454); conditions: protein: recombinant; tags: N-terminal GST; dsDNA, one strand shown
# T3 sequence: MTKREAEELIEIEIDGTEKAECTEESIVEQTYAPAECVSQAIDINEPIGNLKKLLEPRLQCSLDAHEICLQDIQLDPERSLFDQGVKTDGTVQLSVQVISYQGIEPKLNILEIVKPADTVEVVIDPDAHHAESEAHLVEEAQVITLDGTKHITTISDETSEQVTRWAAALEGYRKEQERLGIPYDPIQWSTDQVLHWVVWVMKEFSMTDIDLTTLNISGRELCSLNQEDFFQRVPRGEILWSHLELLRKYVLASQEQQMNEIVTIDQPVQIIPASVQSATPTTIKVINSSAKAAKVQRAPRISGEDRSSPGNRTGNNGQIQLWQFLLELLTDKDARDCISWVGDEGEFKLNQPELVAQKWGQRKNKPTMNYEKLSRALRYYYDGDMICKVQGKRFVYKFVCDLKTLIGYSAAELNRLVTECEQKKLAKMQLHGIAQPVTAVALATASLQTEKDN
# Procedure, shortened: as §1
# ERG = target: T4, ERG (Homo sapiens, UniProt P11308 1-479); conditions: protein: recombinant; tags: N-terminal GST; dsDNA, one strand shown
# T4 sequence: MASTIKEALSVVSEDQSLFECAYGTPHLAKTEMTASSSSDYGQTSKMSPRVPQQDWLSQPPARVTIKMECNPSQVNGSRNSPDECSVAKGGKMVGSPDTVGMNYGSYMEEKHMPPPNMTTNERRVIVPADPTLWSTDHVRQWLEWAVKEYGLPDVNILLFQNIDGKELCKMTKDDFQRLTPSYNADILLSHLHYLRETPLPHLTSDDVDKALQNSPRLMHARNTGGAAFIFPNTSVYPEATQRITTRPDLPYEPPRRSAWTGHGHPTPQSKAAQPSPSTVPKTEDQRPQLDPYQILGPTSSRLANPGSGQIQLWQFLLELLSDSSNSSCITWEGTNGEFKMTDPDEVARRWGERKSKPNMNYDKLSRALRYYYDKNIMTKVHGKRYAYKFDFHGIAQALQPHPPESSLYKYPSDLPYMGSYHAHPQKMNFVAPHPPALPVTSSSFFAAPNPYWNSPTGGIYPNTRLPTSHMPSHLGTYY
# Procedure, shortened: as §1
# ELF1 = ELF1 (Homo sapiens, UniProt P32519 1-619); conditions: protein: recombinant; tags: N-terminal GST; dsDNA, one strand shown
# Procedure, shortened: as §1
# EHF = target: T5, EHF (Homo sapiens, UniProt Q9NZC4 1-300); conditions: protein: recombinant; tags: N-terminal GST; dsDNA, one strand shown
# T5 sequence: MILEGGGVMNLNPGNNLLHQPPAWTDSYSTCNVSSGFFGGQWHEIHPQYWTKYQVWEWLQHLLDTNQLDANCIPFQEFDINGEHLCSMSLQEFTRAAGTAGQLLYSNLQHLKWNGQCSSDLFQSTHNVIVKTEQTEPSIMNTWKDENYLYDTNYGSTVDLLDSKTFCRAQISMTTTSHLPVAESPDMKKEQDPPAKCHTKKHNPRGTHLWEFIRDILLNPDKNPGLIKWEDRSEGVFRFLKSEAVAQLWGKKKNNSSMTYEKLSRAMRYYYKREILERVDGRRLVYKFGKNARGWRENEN
# Procedure, shortened: as §1
# SPI1 = SPI1 (Homo sapiens, UniProt P17947 1-270); conditions: protein: recombinant; tags: N-terminal GST; dsDNA, one strand shown
# Procedure, shortened: as §1
# SPIB = SPIB (Homo sapiens, UniProt Q01892 1-262); conditions: protein: recombinant; tags: N-terminal GST; dsDNA, one strand shown
# Procedure, shortened: as §1
# ELK3 = target: T6, ELK3 (Homo sapiens, UniProt P41970 1-407); conditions: protein: recombinant; tags: N-terminal GST; dsDNA, one strand shown
# T6 sequence: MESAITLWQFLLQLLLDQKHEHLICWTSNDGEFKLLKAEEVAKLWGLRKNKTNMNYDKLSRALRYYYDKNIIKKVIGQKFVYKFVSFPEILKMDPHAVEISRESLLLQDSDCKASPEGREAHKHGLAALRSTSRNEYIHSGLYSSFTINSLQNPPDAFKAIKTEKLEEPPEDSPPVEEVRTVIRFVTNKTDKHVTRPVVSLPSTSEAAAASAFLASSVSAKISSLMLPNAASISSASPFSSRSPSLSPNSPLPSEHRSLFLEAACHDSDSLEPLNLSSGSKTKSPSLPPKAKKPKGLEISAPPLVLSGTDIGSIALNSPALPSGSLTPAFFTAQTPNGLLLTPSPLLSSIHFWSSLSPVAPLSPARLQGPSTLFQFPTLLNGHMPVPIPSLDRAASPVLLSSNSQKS
# Procedure, shortened: as §1
# FEV = target: T7, FEV (Homo sapiens, UniProt Q99581 1-238); conditions: protein: recombinant; tags: N-terminal GST; dsDNA, one strand shown
# T7 sequence: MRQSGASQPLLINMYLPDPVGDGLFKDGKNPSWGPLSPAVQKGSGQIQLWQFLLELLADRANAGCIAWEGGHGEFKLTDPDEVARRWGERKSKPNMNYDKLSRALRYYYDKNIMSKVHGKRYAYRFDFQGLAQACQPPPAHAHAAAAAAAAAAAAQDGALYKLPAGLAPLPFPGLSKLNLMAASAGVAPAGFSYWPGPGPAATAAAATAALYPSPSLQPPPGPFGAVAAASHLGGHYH
# Procedure, shortened: as §1
# ETV5 = ETV5 (Homo sapiens, UniProt P41161 1-510); conditions: protein: recombinant; tags: N-terminal GST; dsDNA, one strand shown
# Procedure, shortened: as §1
# HSF1 = HSF1 (Homo sapiens, UniProt Q00613 1-529); conditions: protein: recombinant; tags: N-terminal GST; chain copies: 3; dsDNA, one strand shown
# Procedure, shortened: as §1
# SPIC = target: T8, SPIC (Homo sapiens, UniProt Q8N5J4 1-248); conditions: protein: recombinant; tags: N-terminal GST; dsDNA, one strand shown
# T8 sequence: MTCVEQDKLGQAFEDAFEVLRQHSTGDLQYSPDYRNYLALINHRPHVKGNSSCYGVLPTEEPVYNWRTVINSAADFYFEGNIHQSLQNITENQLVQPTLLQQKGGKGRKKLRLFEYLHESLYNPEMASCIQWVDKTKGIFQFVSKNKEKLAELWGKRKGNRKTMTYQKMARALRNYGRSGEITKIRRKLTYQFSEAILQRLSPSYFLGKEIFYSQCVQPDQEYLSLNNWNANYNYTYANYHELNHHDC
# Procedure, shortened: as §1
# ELF4 = ELF4 (Homo sapiens, UniProt Q99607 1-663); conditions: protein: recombinant; tags: N-terminal GST; dsDNA, one strand shown
# Procedure, shortened: as §1
# ELK4 = target: T9, ELK4 (Homo sapiens, UniProt P28324-2 1-405); conditions: protein: recombinant; tags: N-terminal GST; dsDNA, one strand shown
# T9 sequence: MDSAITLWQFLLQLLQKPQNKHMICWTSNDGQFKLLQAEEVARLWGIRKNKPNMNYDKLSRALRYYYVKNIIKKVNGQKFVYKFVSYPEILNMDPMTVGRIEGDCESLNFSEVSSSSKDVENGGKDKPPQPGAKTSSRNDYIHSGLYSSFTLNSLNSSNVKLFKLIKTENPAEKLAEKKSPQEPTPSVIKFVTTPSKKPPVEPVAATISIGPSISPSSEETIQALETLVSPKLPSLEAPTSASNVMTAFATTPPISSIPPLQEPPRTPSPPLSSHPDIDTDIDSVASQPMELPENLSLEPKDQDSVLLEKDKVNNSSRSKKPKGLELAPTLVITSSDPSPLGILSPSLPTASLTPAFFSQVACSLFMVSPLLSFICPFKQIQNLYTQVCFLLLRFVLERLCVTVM
# Procedure, shortened: as §1
# ETV2 = target: T10, ETV2 (Homo sapiens, UniProt O00321 1-342); conditions: protein: recombinant; tags: N-terminal GST; dsDNA, one strand shown
# T10 sequence: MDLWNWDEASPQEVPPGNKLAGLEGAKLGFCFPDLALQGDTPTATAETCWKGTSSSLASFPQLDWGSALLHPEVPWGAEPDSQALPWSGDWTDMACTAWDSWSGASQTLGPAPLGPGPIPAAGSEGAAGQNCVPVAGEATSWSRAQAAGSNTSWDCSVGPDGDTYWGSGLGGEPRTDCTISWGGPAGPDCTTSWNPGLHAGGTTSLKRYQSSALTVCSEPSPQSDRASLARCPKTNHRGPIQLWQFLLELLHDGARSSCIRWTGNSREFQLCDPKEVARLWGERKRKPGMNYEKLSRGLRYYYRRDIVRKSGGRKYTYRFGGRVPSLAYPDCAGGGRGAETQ
# Procedure, shortened: as §1
# ELF3 = target: T11, ELF3 (Homo sapiens, UniProt P78545 1-371); conditions: protein: recombinant; tags: N-terminal GST; dsDNA, one strand shown
# T11 sequence: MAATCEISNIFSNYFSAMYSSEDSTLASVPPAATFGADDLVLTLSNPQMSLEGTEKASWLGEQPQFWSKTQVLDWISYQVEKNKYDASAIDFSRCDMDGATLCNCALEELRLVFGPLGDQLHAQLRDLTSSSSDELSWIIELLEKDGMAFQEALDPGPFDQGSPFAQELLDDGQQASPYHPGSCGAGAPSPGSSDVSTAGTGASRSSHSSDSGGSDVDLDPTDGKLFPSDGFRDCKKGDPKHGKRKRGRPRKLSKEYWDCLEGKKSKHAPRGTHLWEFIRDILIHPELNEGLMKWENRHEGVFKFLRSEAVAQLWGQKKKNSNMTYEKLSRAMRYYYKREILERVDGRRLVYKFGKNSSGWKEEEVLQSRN
# Procedure, shortened: as §1
# CRX = CRX (Homo sapiens, UniProt O43186 1-299); conditions: protein: recombinant; tags: N-terminal GST; dsDNA, one strand shown
# Procedure, shortened: as §1
# ETV1 = ETV1 (Homo sapiens, UniProt P50549 1-477); conditions: protein: recombinant; tags: N-terminal GST; dsDNA, one strand shown
# Procedure, shortened: as §1
# Sequence of ETV1 (P50549 whole entry): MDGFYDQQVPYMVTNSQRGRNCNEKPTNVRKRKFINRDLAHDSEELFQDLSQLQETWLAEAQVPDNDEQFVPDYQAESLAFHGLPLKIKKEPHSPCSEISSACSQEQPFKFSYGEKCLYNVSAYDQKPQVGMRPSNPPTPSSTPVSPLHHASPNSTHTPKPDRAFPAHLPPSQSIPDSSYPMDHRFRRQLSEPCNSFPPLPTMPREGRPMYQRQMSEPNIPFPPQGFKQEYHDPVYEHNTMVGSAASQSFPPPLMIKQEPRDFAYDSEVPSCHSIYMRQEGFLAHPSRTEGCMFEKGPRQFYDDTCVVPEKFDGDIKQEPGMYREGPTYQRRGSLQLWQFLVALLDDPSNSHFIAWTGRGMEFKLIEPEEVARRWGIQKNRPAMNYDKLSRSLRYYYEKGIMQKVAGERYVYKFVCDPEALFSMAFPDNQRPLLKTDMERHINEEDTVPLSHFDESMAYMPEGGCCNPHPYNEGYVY
# Sequence of HSF1 (Q00613 whole entry): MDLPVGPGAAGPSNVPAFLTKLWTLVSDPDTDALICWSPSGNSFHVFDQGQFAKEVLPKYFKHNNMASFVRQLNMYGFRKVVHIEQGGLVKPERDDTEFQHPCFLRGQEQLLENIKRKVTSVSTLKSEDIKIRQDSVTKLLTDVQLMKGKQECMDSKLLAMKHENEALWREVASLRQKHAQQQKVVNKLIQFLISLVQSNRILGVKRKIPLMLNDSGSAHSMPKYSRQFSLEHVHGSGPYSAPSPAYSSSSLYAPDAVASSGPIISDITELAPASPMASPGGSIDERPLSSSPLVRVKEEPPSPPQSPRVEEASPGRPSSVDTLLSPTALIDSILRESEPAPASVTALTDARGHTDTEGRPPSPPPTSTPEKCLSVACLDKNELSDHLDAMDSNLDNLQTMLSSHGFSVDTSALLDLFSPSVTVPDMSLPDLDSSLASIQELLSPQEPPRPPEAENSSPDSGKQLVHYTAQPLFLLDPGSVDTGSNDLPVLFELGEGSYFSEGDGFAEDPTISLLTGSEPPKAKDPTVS
# Sequence of ELF4 (Q99607 whole entry): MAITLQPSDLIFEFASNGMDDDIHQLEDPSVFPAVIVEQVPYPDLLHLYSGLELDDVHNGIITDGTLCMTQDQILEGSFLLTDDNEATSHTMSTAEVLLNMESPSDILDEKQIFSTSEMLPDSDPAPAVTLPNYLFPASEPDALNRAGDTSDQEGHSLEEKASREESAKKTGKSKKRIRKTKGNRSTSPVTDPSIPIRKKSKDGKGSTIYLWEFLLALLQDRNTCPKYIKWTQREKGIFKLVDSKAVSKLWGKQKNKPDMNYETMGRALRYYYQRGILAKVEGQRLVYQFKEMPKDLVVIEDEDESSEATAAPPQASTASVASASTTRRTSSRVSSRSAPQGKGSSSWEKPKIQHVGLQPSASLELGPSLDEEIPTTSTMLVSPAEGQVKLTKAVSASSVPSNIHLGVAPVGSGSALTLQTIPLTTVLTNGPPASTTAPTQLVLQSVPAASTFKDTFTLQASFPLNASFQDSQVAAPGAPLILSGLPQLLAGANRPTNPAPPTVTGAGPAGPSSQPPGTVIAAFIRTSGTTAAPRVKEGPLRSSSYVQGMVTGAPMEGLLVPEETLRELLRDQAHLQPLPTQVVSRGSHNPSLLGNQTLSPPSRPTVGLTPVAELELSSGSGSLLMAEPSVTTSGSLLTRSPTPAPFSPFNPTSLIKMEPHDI
# Sequence of SPIB (Q01892 whole entry): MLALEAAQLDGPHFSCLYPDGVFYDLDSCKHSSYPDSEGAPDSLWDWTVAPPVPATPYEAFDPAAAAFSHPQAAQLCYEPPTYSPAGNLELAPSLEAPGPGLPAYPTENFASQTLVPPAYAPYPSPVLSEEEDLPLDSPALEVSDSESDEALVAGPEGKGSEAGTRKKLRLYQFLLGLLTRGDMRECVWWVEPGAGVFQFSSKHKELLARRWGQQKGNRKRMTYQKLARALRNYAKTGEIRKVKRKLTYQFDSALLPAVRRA
# Sequence of CRX (O43186 whole entry): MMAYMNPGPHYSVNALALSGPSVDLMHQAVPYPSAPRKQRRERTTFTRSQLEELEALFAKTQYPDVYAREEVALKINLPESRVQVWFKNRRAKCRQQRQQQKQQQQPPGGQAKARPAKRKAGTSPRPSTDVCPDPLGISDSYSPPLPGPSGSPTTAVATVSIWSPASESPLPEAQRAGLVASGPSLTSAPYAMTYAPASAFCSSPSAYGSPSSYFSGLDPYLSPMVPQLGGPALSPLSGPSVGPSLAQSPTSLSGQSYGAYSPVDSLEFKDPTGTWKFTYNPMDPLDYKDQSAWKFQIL
# Sequence of ELF1 (P32519 whole entry): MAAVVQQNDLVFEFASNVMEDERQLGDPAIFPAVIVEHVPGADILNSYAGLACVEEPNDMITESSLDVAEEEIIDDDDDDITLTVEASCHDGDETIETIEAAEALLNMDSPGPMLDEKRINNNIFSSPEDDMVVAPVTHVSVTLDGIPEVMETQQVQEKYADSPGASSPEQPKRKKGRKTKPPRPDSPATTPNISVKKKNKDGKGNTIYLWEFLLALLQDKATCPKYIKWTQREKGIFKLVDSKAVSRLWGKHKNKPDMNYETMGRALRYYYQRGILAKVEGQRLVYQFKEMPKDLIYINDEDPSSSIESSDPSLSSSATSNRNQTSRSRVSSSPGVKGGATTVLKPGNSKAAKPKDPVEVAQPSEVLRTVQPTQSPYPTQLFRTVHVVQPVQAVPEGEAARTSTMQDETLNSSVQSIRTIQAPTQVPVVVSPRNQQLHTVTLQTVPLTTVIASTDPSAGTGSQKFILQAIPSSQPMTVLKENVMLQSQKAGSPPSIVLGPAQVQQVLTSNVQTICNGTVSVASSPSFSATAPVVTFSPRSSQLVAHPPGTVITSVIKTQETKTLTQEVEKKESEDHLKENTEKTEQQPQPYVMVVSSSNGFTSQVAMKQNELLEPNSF
# Sequence of ETV5 (P41161 whole entry): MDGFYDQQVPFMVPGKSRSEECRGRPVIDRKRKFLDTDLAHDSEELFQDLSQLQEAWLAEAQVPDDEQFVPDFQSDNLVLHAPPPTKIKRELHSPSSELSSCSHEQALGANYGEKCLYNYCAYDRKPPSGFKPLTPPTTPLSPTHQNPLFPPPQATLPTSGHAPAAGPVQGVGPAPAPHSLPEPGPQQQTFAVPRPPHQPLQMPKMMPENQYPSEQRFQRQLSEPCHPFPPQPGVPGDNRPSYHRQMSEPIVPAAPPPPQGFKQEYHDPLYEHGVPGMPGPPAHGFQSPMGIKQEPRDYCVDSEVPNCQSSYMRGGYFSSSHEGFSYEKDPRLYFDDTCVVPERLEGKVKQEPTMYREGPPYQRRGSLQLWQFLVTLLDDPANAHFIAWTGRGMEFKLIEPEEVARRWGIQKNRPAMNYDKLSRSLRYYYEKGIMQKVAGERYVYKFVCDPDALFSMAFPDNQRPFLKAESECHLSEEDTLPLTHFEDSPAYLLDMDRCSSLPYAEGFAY
sequence,measurement,setting,value
TACATC,binding signal,FLI1,"1.63 fold enrichment (6-mer frequency, TF over GST control)"
same,binding signal,ELK1,"1.67 fold enrichment (6-mer frequency, TF over GST control)"
same,binding signal,GABPA,"1.51 fold enrichment (6-mer frequency, TF over GST control)"
same,binding signal,ERG,"1.65 fold enrichment (6-mer frequency, TF over GST control)"
same,binding signal,ELF1,"1.53 fold enrichment (6-mer frequency, TF over GST control)"
same,binding signal,EHF,"1.6 fold enrichment (6-mer frequency, TF over GST control)"
same,binding signal,SPI1,"1.57 fold enrichment (6-mer frequency, TF over GST control)"
same,binding signal,SPIB,"1.65 fold enrichment (6-mer frequency, TF over GST control)"
same,binding signal,ELK3,"1.74 fold enrichment (6-mer frequency, TF over GST control)"
same,binding signal,FEV,"1.77 fold enrichment (6-mer frequency, TF over GST control)"
same,binding signal,ETV5,"1.63 fold enrichment (6-mer frequency, TF over GST control)"
same,binding signal,HSF1,"1.09 fold enrichment (6-mer frequency, TF over GST control)"
same,binding signal,SPIC,"1.61 fold enrichment (6-mer frequency, TF over GST control)"
same,binding signal,ELF4,"1.56 fold enrichment (6-mer frequency, TF over GST control)"
same,binding signal,ELK4,"1.53 fold enrichment (6-mer frequency, TF over GST control)"
same,binding signal,ETV2,"1.65 fold enrichment (6-mer frequency, TF over GST control)"
same,binding signal,ELF3,"1.48 fold enrichment (6-mer frequency, TF over GST control)"
same,binding signal,CRX,"1.17 fold enrichment (6-mer frequency, TF over GST control)"
same,binding signal,ETV1,"1.64 fold enrichment (6-mer frequency, TF over GST control)"
